Growth data for 8 compounds are collected here from PubChem BioAssay (NCI).

Some test systems named below: SK-MEL-2 melanoma; SN12C renal; UO-31 renal; ACHN renal; CAKI-1 renal; A498 renal; CCRF-CEM leukemia; MOLT-4 leukemia; SR leukemia; RPMI-8226 leukemia; OVCAR-8 ovarian; OVCAR-5 ovarian; OVCAR-4 ovarian; SK-OV-3 ovarian; IGROV1 ovarian; OVCAR-3 ovarian; HS 578T breast; NCI/ADR-RES ovarian; TK-10 renal; EKVX NSCLC.
What all share (experiment): NCI-60 one-dose screen, 48 h (100 = growth as untreated, 0 = no growth, -100 = all killed)
What all share (conditions): 10 µM unless noted

Values joined by “and” are separate entries in the source; they are usually repeats but may differ in a detail not shown here. Identical values can stand only once. About 83,000 compounds went through this panel and 20% of them were active in at least one assay; those are over-represented in the sample as a whole.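 Single-concentration screen, 48 h exposure, 96-well plates. Endpoint: percent growth. Below 10 = active.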 Unmarked numbers belong to inactive results. Active and inactive are the calls of the source.

Turning to `CCCCCCCCCCCCCCCCOP(=O)([O-])OCC[N+](C)(C)C`, the growth in the test with SK-MEL-2 melanoma is 56.8%; with SN12C renal it was 34.2%; with UO-31 renal, 19.3%; with ACHN renal, 36.4%; in the test on CAKI-1 renal, 16.5%; in the test with A498 renal, 3.51% (active). The growth was 1.24% (active) with CCRF-CEM leukemia; -19.9% (active) with MOLT-4 leukemia; 15% with SR leukemia; 7.31% (active) in the test with RPMI-8226 leukemia; 59.6% in the test with OVCAR-8 ovarian; 53.2% in the test with OVCAR-5 ovarian. For the same compound, the growth was 78.3% with OVCAR-4 ovarian; 37.9% with SK-OV-3 ovarian; 21.3% in the test on IGROV1 ovarian; 33.4% in the test on OVCAR-3 ovarian; 33.7% in the test with HS 578T breast; 90% with NCI/ADR-RES ovarian.
For `Cc1cc2nc(CS)[nH]c2cc1C`, the growth with SK-MEL-2 melanoma is 101%; in the test with SN12C renal, 102%; in the test with UO-31 renal, 83.1%; in the test on TK-10 renal it was 131%; in the test on ACHN renal it was 92%; in the test with CAKI-1 renal, 43.9%. Moreover, the growth in the test on A498 renal is 95.7%; with CCRF-CEM leukemia, 55%; with SR leukemia it was 45.9%; in the test with RPMI-8226 leukemia, 28.7%; with OVCAR-8 ovarian it was 96.5%; with OVCAR-5 ovarian, 96.8%. In addition, the growth with OVCAR-4 ovarian is 85.5%; with SK-OV-3 ovarian, 87.1%; with IGROV1 ovarian, 74.5%; with OVCAR-3 ovarian it was 82.6%; in the test with NCI/ADR-RES ovarian, 95.7%.
Regarding `Nc1nc(N)c2nc(CNc3ccc(C(=O)NC(CCC(=O)O)C(=O)O)cc3)cnc2n1` (centres undefined), the growth was 60.1% and 58.9% in the test on SK-MEL-2 melanoma; 25.6% and 14.7% in the test on SN12C renal; 54% and 48.1% in the test with TK-10 renal; 19.4% in the test on ACHN renal; 25.9% and 21.9% in the test on CAKI-1 renal; 45.4% and 85.7% in the test on A498 renal. Also, the growth is 22.6% and 29.9% in the test on CCRF-CEM leukemia; 25.8% and 31.5% in the test with MOLT-4 leukemia; 15.1% and 40.2% in the test with SR leukemia; 60.7% and 55% in the test with RPMI-8226 leukemia; 31.9% with OVCAR-5 ovarian; 58.8% and 49.1% with OVCAR-4 ovarian. In addition, the growth in the test with SK-OV-3 ovarian was 53.9% and 44.2%; with IGROV1 ovarian, 36.9% and 34.9%; in the test on OVCAR-3 ovarian, 37.6% and 39.8%; in the test on NCI/ADR-RES ovarian it was 25.8% and 20.3%.
With `CCC(CCCN(CC)CCc1ccccc1)OC(=O)c1cc(OC)c(OC)c(OC)c1` (centres undefined), the growth is 83.8% with EKVX NSCLC; 90.2% in the test on SN12C renal; 69.8% in the test on UO-31 renal; 72.6% in the test on TK-10 renal; 82.8% with ACHN renal; 89.7% in the test with CAKI-1 renal. For the same compound, the growth with A498 renal is 60.2%; with CCRF-CEM leukemia, 98.6%; in the test with MOLT-4 leukemia, 87.1%; in the test with SR leukemia, 78.7%; in the test with RPMI-8226 leukemia, 85%; in the test on OVCAR-8 ovarian it was 92.2%. Besides, the growth in the test with OVCAR-5 ovarian was 84.8%; with OVCAR-4 ovarian it was 82.6%; in the test on SK-OV-3 ovarian it was 83.5%; in the test with IGROV1 ovarian, 78.1%; in the test with OVCAR-3 ovarian, 92.2%; in the test on HS 578T breast, 81.3%. In addition, in the test on NCI/ADR-RES ovarian, the growth was 83.3%.
Turning to `CCC1OC(OC)C=CC1=O` (centres undefined), the growth in the test with SK-MEL-2 melanoma was 129%; with SN12C renal, 94.7%; with UO-31 renal, 93.4%; in the test on TK-10 renal, 110%; in the test with ACHN renal it was 113%; in the test with CAKI-1 renal, 113%. Moreover, the growth was 90.3% in the test on A498 renal; 94.5% in the test on CCRF-CEM leukemia; 81.5% in the test with SR leukemia; 110% in the test on RPMI-8226 leukemia; 117% with OVCAR-8 ovarian; 103% with OVCAR-4 ovarian. The growth in the test with SK-OV-3 ovarian is 102%; with IGROV1 ovarian it was 137%; with OVCAR-3 ovarian, 95.4%; in the test on NCI/ADR-RES ovarian, 111%.
With `c1ccc2c(c1)Nc1cc3ccccc3cc1N2`, the growth with EKVX NSCLC is 56.4%; in the test with SN12C renal it was 54.6%; with UO-31 renal, 17.6%; in the test with TK-10 renal, 93.3%; with ACHN renal, 27%; with CAKI-1 renal, 38%. Besides, the growth in the test with A498 renal is 81.9%; with CCRF-CEM leukemia it was 26.5%; with MOLT-4 leukemia, 20.9%; with SR leukemia, 29.2%; with RPMI-8226 leukemia, 18.8%; with OVCAR-8 ovarian, 29.5%. The growth is 32.6% in the test on OVCAR-4 ovarian; 63.6% with SK-OV-3 ovarian; 50.6% in the test on IGROV1 ovarian; -3.74% (active) in the test on OVCAR-3 ovarian; 53.4% in the test with HS 578T breast; 30.5% in the test on NCI/ADR-RES ovarian.
Regarding `Nc1nc(N)c2c(ccc3c2ccn3Cc2cccc([N+](=O)[O-])c2)n1`, the growth was -92% (active) with SK-MEL-2 melanoma; -83.6% (active) with SN12C renal; -95.5% (active) in the test on UO-31 renal; -97% (active) in the test on ACHN renal; -96.1% (active) in the test on CAKI-1 renal; -89.5% (active) with A498 renal. Further, the growth is 24% in the test with CCRF-CEM leukemia; 46.2% with MOLT-4 leukemia; 110% in the test with SR leukemia; 19.4% with RPMI-8226 leukemia; -54.4% (active) in the test on OVCAR-8 ovarian; -96.9% (active) in the test with OVCAR-5 ovarian. The growth in the test on OVCAR-4 ovarian was -79.2% (active); in the test with SK-OV-3 ovarian it was -100% (active); in the test on IGROV1 ovarian, -90% (active); in the test on OVCAR-3 ovarian, -93.9% (active); in the test on HS 578T breast, -58.2% (active); in the test on NCI/ADR-RES ovarian, 22.5%.
Turning to `CN(C)C(=O)SC1=C(c2c(Cl)cccc2Cl)C(=O)c2ccccc21`, the growth in the test on SK-MEL-2 melanoma is 136%; with SN12C renal, 82.3%; with UO-31 renal, -34.4% (active); in the test with TK-10 renal it was -43.7% (active); with ACHN renal it was -43.2% (active); with CAKI-1 renal, -28.9% (active). For the same compound, the growth in the test on A498 renal was 115%; with CCRF-CEM leukemia, 0.862% (active); in the test with SR leukemia it was -36.3% (active); with RPMI-8226 leukemia it was -2.59% (active); with OVCAR-8 ovarian, 51.7%; with OVCAR-4 ovarian, -11.6% (active). Further, the growth is 110% in the test on SK-OV-3 ovarian; 119% in the test on IGROV1 ovarian; -81.5% (active) in the test on OVCAR-3 ovarian; 21.4% in the test on HS 578T breast; 99.1% with NCI/ADR-RES ovarian.
